Results as given in PubChem BioAssay.

assay: JC-1 mitochondrial signal, unstimulated adipocytes – cell-based, JC-1 fluorescence, 3T3-L1 adipocytes, 24 h, 100 nL compound, profiling panel (AID 1168); conditions: JC-1 mitochondrial fluorescence, higher = more signal, called active from +8 up or from −8 down; also: test concentration not given here

z-score, inactive:
O=C1c2ccccc2[C@](Cc2ccccc2I)(C(=O)NCCN2CCOCC2)[C@H](c2ccc(CO)cc2)N1Cc1ccccc1 0.421
CN(C)CCCCNC(=O)[C@H]1C[C@H]2C(=O)N3CCC[C@H]3C(=O)N2[C@H]1c1ccc(O)cc1 -0.104
C=C(CCCC)C(=O)CC[C@@H](OC(=O)c1ccccc1-c1ccccc1C(=O)O)c1cccc(OCCO)c1 0.584
C=C(C(=O)CC[C@H](OC(=O)c1cccnc1)c1ccc(CO)o1)C(C)C -1.78
COc1ccc(C#Cc2ccc3c(c2)[C@]2(C(=O)N3)[C@H](C(=O)N3CCc4cc(OC)c(OC)cc4C3)[C@H]3C(=O)O[C@H](c4ccccc4)[C@H](c4ccccc4)N3[C@@H]2c2ccc(O)cc2)cc1 1.72
[N-]=[N+]=NCc1ccccc1C[C@@]1(C(=O)N2CCCCC2)N=C(c2ccc(OCCCO)cc2)O[C@@H]1c1ccccc1N=[N+]=[N-] 0.636
C=C[C@@H](COC(C)=O)NS(=O)(=O)c1ccc(Br)cc1 -0.195
CCOC(=O)C[C@H]1[C@H](OC(=O)c2ccc(-c3ccccc3)cc2)[C@@H](NC(=O)c2ccc3ccccc3c2)c2cc(OCCCO)ccc2N1C(=O)c1ccc2ccccc2n1 1.26
CC(C)(C)OC(=O)CC[C@]1(C(=O)NCCN2CCOCC2)N=C(c2ccc(OCCCO)cc2)O[C@H]1c1ccccc1 0.134
C=CCOC(=O)[C@@H]1[C@H]2C(=O)O[C@H](c3ccccc3)[C@H](c3ccccc3)N2[C@H](c2ccc(OCCOC(=O)[C@H]3C[C@H]4C(=O)N[C@@H](CC(C)C)C(=O)N4[C@H]3c3ccc(O)cc3)cc2)[C@@]12C(=O)Nc1ccc(I)cc12 3.06
O=C(CS)NCCCCCCNC(=O)[C@@H]1C[C@@H]2C(=O)N3CCC[C@H]3C(=O)N2[C@@H]1c1cccc(OCCO)c1 0.193
COc1ccccc1CN1C(=O)c2ccccc2[C@@H](C(=O)NC(C)C)[C@@H]1c1ccc(CO)cc1 -0.41
C=CCOC(=O)[C@@H]1[C@H]2C(=O)O[C@H](c3ccccc3)[C@H](c3ccccc3)N2[C@H](c2ccc(OCCOC(=O)[C@H]3C[C@H]4C(=O)N[C@@H](CCCCNC(C)=O)C(=O)N4[C@H]3c3cccc(OCCO)c3)cc2)[C@@]12C(=O)Nc1ccc(I)cc12 0.605
O=C1OCC=C[C@H]2OC34C=CCN(Cn5nnc6ccccc65)C(=O)[C@H]3N(CCCCCCO)C(=O)[C@@H]4[C@@H]12 (stereo not given in full) -0.0324
COC(=O)Cn1c(C(=O)N2CCCC2)cc2c1C[C@H]1CN(C(=O)c3ccccc3)[C@@](Cc3ccc(F)cc3)(C(=O)OC)[C@@H]21 -1.47
COc1cc(OC)c(C(O)C2C=CC3C(=O)N(c4ccccc4)C(=O)C3N2Nc2ccc(C#N)cc2)cc1Br (stereo not given) -0.403
COc1ccc([Si](C)(C)[C@@H]2[C@@H](CC(=O)N3CCC[C@H]3CO)O[C@]3(C(=O)N(Cc4ccc(N5C(=O)c6cccc7cccc5c67)cc4)c4ccccc43)[C@H]2C)cc1 -0.209
CC=CC(O)C1C=CC2C(=O)N(c3ccccc3)C(=O)C2N1Nc1ccccc1 (stereo not given) 0.243
CC(C)C(=C=CC[C@@H](O)c1ccccc1OCCO)C[C@@H](O)COCc1ccccc1 0.791
CC(C)(C)N1CC=CC23O[C@@H]4C=CCOC(=O)[C@@H]4[C@H]2C(=O)N(CCCO)[C@@H]3C1=O (stereo not given in full) -0.272
COc1c(C)cc(-c2cc3c(c(-c4ccccc4)n2)[Si](C(C)C)(C(C)C)OC3)cc1C -0.00733
Cc1ccc(S[C@]2(C(=O)NCC(C)C)CC(=O)N(Cc3ccccc3Cl)[C@@H]2c2ccc(CO)cc2I)cc1 -0.559
O=C1O[C@@H](c2ccccc2)[C@@H](c2ccccc2)N2[C@@H](c3ccccc3OCCO)[C@]3(C(=O)Nc4ccc(C#CC5=CCCCC5)cc43)[C@@H](C(=O)NC[C@H](O)c3ccccc3)[C@H]12 2.81
O=C(O)[C@H](Cc1ccccc1)n1cc(-c2ccccn2)nn1 1.56
CC1CC/C=C\[C@H]2OC34C=CCN(CCN5CCOCC5)C(=O)[C@H]3N(CCO)C(=O)[C@@H]4C2C(=O)O1 (stereo not given in full) -0.533
CCOC(=O)C[C@H]1[C@H](OC(=O)c2ccc(-c3ccccc3)cc2)[C@@H](NC(=O)C2CCCCC2)c2cc(OCCCO)ccc2N1C(=O)c1ccccc1 -0.983
COCCCNC(=O)[C@@]1(Sc2ccc(C)cc2)CC(=O)N(Cc2cc(C(F)(F)F)cc(C(F)(F)F)c2)[C@@H]1c1ccc(CO)cc1 0.895
CCCC[C@@H]1C[C@H]1[C@@H](NC(=O)c1cccnc1)c1ccc(-c2ccccc2)cc1 -1.18
O=C1O[C@@H](c2ccccc2)[C@@H](c2ccccc2)N2[C@@H](c3ccc(O)cc3)[C@]3(C(=O)Nc4ccc(C#CCCO)cc43)[C@@H](C(=O)Nc3nc4ccccc4s3)[C@H]12 -1.3
O=C(O)[C@]1(Cc2ccccc2)N=C(c2ccc(OCCCO)cc2)O[C@@H]1c1ccccc1 0.766
Cc1ccc(S[C@]2(C(=O)NCc3ccccc3)CC(=O)N(C(C)C)[C@@H]2c2ccc(CO)cc2I)cc1 -0.371
Cc1ccc(C(C)CC(O)C2C=CC3C(=O)N(c4ccccc4)C(=O)C3N2Nc2ccc(C(C)C)cc2)o1 (stereo not given) -1.44
C=CC[C@]12N=C(c3ccc(OCCCO)cc3)O[C@H]1c1ccccc1N(C)C2=O -0.427
C=C(COC)/C(=C/C[C@@H](OC(=O)c1ccncc1)c1ccc(CO)o1)c1cnc2ccccc2c1 0.654
O=C1NC(=O)C2C1C=CC(C(O)c1cc(C(F)(F)F)cc(C(F)(F)F)c1)N2Nc1ccc(Cl)cc1Cl (stereo not given) -1.19
